Experimental data taken from the supplement of paper PMC10849652.
The full data set covers some 8,800 targets. This sample favours those with a hit. About 0.5% of all pairs of compound and target were hits. A number with no mark means an inactive call.

Assays:
Experiment in all cases: log2 fold change, soluble protein after heating vs DMSO (PISA); higher = thermal stabilisation; K562 lysate, 10 uM; active = over 0.2 and 3.5 SD of the protein, either way, in both replicates (recomputed)
erlotinib = compound: C#Cc1cccc(Nc2ncnc3cc(OCCOC)c(OCCOC)cc23)c1 [erlotinib]
Outline: (§1)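 K562 pellets were dounce-homogenised in PBS pH 7.4 containing 1 mM MgCl2, and the crude extract, at 1 mg/mL protein, was exposed to 10 μM compound for 30 min. Aliquots were heated for 3 min across 48°C-58°C, pooled, brought to 0.5% NP-40 at 4°C and spun at 21,000xg for 90 min, with the supernatant taken as soluble protein. TMTpro 16plex LC-MS/MS with equalised channel sums quantified that protein. Values are log-two fold changes in thermal stability relative to solvent controls, taken from duplicates.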

[1] = compound: C/C(=N\NC(=O)C1=CC(=CC=C1)S(=O)(=O)N2CCOCC2)/C3=C(C=CC(=C3)Cl)O
Outline: as §1

[2] = compound: C1=CC(=CC=C1C2=NC3=C(N2)C=C(C=C3)C(=O)N)OC4=CC=C(C=C4)Cl
Outline: as §1

[3] = compound: C1=CC2=C(C=CC(=C2)/C=C\3/C(=O)NC(=NCC4=CC=CS4)S3)N=C1
Outline: as §1

[4] = compound: C1=CC2=NC=CN=C2C=C1/C=C/3\C(=O)NC(=O)S3
Outline: as §1

[5] = compound: C1=CC=C(C=C1)C2=NC(=C(N2)C3=CC=NC=C3)C4=CC(=C(C=C4)Cl)O
Outline: as §1

[6] = compound: C1=CC=C2C(=C1)C3=NNC4=CC=CC(=C43)C2=O
Outline: as §1

[7] = compound: C1CCN(C1)C(=O)NC2=CC=CC(=C2)NC3=NC=C(C(=N3)NCCC4=CN=CN4)Br
Outline: as §1

[8] = compound: C1CN(CCC1(CC2=CC=C(C=C2)Cl)N)C3=NC=NC4=C3C=CN4
Outline: as §1

IRAK-1-4 Inhibitor I = compound: C1COCCN1CCN2C3=CC=CC=C3N=C2NC(=O)C4=CC(=CC=C4)[N+](=O)[O-] [IRAK-1-4 Inhibitor I]
Outline: as §1

ibrutinib = compound: C=CC(=O)N1CCC[C@@H](n2nc(-c3ccc(Oc4ccccc4)cc3)c3c(N)ncnc32)C1 [ibrutinib]
Outline: as §1

[9] = compound: CC(=O)c1cnc2ccc(-c3cc(Cl)c(O)c(Cl)c3)nc2c1N[C@H]1CC[C@H](CN(C)C)CC1
Outline: as §1

ralimetinib = compound: CC(C)(C)Cn1c(N)nc2ccc(-c3[nH]c(C(C)(C)C)nc3-c3ccc(F)cc3)nc21 [ralimetinib]
Outline: as §1

[10] = compound: CC(C)(O)CC(=O)NCCn1ccc2ncnc(Nc3ccc(Oc4cccc(C(F)(F)F)c4)c(Cl)c3)c21
Outline: as §1

[11] = compound: CC(C)C1=C2N=C(C=C(N2N=C1)NCC3=CC=CC=C3)NCCCCCCN
Outline: as §1

[12] = compound: CC1=C(C(CC(=O)N1)C2=CC=C(C=C2)C(F)(F)F)C(=O)NC3=C(C=C4C(=C3)C=NN4)F
Outline: as §1

[13] = compound: CC1=C(C2=C(C=C1)C(=O)C3=CC=CC=C3N2CCCN)C
Outline: as §1

[14] = compound: CC1=C(C=C(C=C1)NC(=O)C2=CC(=CC=C2)C(C)(C)C#N)NC3=CC4=C(C=C3)N=CN(C4=O)C
Outline: as §1

[15] = compound: CC1=C(C=C(C=C1)NC(=O)C2=CC(=CC=C2)N(C)C)NC(=O)C3=CC=C(C=C3)O
Outline: as §1

[16] = compound: CC1=CC=C(C=C1)SC2=C3C=C(SC3=CN=C2)C(=O)N
Outline: as §1

Chain of UniProt Q9BUE6 (Q9BUE6 whole entry, looked up): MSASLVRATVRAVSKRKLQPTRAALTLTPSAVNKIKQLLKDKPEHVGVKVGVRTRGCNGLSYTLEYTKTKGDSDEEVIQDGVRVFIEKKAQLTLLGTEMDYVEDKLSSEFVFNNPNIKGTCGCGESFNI
Chain of UniProt P20839 (P20839 whole entry, looked up): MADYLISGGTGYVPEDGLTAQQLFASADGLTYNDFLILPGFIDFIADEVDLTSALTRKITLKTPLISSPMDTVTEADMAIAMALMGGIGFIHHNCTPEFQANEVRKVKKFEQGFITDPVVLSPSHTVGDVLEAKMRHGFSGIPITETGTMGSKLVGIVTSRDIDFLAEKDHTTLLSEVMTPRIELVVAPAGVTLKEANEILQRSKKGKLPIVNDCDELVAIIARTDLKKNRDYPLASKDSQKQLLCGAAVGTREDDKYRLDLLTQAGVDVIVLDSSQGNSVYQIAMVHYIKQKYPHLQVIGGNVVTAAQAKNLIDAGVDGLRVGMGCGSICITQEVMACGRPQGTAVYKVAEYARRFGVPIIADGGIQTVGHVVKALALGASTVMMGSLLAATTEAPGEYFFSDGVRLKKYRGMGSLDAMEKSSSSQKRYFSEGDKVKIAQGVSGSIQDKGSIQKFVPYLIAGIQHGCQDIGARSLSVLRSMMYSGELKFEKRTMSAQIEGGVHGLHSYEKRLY
Chain of UniProt Q6DN03 (Q6DN03 whole entry, looked up): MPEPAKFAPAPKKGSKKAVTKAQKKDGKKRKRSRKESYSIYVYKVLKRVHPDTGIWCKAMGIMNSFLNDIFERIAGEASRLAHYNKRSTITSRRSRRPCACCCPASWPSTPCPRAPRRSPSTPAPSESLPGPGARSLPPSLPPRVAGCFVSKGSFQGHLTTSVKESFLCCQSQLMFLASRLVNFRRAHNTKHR
Chain of UniProt Q9NVX0 (Q9NVX0 whole entry, looked up): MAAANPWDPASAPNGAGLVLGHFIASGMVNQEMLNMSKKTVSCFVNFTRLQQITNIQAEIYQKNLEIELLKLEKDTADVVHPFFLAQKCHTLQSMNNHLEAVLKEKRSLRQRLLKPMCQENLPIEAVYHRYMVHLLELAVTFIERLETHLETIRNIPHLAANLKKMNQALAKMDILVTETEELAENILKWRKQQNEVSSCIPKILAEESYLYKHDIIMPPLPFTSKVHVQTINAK
Chain of UniProt Q07666 (Q07666 whole entry, looked up): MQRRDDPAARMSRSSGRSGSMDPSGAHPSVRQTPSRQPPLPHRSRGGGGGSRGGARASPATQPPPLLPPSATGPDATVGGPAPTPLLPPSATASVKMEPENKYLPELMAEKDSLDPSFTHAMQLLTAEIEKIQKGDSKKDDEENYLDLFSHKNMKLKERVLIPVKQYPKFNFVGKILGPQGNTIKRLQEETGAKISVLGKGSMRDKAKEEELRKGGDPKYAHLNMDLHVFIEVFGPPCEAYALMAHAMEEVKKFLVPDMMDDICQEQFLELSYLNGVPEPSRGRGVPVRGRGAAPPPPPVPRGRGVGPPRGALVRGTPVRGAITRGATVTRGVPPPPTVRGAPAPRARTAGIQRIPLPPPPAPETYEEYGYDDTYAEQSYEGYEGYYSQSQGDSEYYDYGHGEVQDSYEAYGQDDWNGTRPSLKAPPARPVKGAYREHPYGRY
Chain of UniProt Q9NVR2 (Q9NVR2 whole entry, looked up): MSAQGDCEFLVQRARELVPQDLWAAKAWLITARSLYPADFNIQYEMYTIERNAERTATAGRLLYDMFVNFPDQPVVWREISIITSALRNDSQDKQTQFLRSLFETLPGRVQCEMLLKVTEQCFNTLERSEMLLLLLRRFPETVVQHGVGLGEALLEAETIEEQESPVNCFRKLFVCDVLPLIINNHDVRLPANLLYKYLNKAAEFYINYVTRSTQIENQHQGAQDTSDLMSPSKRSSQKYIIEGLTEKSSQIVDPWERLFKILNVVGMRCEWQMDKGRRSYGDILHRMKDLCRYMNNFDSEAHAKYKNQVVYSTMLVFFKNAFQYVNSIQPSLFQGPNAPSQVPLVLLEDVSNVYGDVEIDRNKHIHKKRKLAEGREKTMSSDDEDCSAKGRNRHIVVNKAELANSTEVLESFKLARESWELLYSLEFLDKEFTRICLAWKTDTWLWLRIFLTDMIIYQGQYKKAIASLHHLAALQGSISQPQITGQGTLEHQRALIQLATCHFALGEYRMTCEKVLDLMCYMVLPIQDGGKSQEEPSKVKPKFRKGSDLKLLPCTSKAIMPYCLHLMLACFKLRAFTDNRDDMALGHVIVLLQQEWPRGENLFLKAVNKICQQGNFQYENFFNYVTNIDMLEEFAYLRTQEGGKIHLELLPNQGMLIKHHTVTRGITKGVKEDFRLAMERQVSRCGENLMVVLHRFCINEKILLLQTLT
Chain of UniProt P26583 (P26583 whole entry, looked up): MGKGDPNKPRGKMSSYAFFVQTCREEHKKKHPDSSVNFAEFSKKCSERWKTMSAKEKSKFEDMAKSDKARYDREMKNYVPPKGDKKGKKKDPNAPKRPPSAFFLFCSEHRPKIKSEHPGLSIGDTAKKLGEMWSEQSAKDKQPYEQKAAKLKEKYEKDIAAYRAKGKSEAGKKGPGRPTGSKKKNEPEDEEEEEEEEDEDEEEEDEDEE
Chain of UniProt Q8WVV9 (Q8WVV9 whole entry, looked up): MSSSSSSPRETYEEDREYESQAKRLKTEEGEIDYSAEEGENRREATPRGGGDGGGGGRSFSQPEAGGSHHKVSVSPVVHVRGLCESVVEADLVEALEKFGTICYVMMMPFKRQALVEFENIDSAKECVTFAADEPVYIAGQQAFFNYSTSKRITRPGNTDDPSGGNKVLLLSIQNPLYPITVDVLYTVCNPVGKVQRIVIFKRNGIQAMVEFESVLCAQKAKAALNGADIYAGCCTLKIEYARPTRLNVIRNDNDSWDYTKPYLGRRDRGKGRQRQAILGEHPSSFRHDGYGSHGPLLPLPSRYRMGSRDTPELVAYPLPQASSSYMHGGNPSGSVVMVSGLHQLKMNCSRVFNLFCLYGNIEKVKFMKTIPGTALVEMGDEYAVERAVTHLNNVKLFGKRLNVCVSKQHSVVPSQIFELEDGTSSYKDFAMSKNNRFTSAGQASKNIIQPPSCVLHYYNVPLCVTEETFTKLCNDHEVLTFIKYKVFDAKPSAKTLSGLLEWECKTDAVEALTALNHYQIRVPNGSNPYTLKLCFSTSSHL
Chain of UniProt Q14527 (Q14527 whole entry, looked up): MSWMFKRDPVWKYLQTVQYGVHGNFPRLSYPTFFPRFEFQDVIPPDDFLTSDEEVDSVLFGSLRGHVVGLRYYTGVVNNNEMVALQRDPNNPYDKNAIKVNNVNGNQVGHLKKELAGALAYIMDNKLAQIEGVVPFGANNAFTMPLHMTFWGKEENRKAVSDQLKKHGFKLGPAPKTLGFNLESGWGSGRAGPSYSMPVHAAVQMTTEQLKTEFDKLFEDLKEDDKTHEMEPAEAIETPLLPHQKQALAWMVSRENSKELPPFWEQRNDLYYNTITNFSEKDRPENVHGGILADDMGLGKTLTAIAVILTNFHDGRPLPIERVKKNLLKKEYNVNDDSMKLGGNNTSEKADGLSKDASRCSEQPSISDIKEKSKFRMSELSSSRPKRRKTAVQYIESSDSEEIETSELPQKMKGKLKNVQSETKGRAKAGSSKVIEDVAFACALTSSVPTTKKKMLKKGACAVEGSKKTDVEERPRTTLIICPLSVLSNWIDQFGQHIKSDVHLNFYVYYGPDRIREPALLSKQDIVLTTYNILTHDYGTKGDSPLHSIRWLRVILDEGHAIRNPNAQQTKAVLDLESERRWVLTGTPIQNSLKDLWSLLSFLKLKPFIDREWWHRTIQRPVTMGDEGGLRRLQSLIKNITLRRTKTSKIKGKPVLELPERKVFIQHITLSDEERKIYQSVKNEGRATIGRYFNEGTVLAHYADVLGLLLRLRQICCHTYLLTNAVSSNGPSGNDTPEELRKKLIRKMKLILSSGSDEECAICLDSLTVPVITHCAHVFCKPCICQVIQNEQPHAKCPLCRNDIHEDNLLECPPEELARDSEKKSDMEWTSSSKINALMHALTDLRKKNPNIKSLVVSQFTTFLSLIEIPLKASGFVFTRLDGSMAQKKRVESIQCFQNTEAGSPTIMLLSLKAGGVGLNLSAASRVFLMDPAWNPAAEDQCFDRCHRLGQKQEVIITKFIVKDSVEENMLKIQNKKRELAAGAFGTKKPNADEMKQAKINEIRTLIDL
Chain of UniProt Q8IY47 (Q8IY47 whole entry, looked up): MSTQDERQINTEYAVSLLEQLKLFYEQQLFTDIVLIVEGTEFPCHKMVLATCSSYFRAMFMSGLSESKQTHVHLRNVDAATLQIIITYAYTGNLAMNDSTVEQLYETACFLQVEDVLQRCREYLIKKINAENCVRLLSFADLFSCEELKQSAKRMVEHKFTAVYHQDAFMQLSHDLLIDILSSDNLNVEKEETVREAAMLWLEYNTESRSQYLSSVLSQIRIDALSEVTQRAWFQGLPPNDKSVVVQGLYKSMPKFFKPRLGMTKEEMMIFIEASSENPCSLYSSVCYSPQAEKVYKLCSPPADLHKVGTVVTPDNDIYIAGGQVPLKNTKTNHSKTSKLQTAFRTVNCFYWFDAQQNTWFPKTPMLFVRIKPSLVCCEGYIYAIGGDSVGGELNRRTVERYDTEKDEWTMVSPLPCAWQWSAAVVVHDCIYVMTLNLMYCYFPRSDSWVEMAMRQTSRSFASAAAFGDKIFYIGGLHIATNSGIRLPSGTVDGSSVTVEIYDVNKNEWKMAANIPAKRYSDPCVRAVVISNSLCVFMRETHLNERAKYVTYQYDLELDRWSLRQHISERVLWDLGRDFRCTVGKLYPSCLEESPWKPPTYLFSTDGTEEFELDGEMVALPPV
Chain of UniProt Q9H6D7 (Q9H6D7 whole entry, looked up): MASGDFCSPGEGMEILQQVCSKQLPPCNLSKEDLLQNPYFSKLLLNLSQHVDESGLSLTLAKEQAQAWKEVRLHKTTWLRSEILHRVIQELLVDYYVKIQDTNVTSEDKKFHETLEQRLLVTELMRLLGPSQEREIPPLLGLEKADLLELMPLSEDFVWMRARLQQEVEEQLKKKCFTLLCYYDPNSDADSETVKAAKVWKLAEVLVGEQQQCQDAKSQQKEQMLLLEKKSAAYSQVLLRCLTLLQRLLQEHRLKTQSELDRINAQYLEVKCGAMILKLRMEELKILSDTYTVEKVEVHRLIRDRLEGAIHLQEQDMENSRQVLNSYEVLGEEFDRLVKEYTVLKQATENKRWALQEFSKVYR

Row | Target | log2 fold change (erlotinib) | log2 fold change [1] | log2 fold change [2] | log2 fold change [3] | log2 fold change [4] | log2 fold change [5] | log2 fold change [6] | log2 fold change [7] | log2 fold change [8] | log2 fold change (IRAK-1-4 Inhibitor I) | log2 fold change (ibrutinib) | log2 fold change [9] | log2 fold change (ralimetinib) | log2 fold change [10] | log2 fold change [11] | log2 fold change [12] | log2 fold change [13] | log2 fold change [14] | log2 fold change [15] | log2 fold change [16]
1 | ISCA1 isoform 2 (UniProt Q9BUE6) | -0.025 | -0.036 | 0.021 | -0.007 | -0.04 | -0.033 | -0.013 | 0.003 | -0.031 | 0.031 | 0.049 | -0.001 | 0.04 | -0.028 | -0.069 | -0.276 | -0.006 | 0.031 | -0.029 | -0.016
2 | KHDRBS1 (UniProt Q07666) | -0.013 | 0.001 | -0.035 | 0.009 | -0.038 | 0.006 | -0.016 | 0.026 | 0.037 | -0.013 | 0.023 | -0.517 (active) | -0.021 | -0.009 | 0.016 | 0.023 | 0.007 | -0.026 | 0 | 0.044
3 | HLTF (UniProt Q14527) | 0.052 | -0.019 | 0.081 | -0.003 | -0.032 | -0.028 | 0.008 | -0.053 | 0.015 | -0.019 | 0.016 | 0.054 | 0.024 | -0.017 | -0.023 | 0.046 | 0.048 | -0.022 | 0.003 | -0.018
4 | INPP4A (UniProt Q96PE3) | 0.002 | 0.007 | 0.017 | -0.005 | -0.023 | 0.099 | 0.069 | -0.018 | -0.051 | 0.066 | -0.166 | 0.001 | 0.061 | -0.013 | -0.034 | 0.02 | -0.086 | 0.022 | -0.053 | -0.025
5 | KCTD20 (UniProt Q7Z5Y7) | 0.072 | -0.145 | -0.006 | 0 | 0.001 | 0.063 | 0.038 | 0.081 | 0.083 | 0.048 | 0.109 | 0.071 | 0.099 | -0.009 | 0.044 | 0.062 | 0.034 | -0.001 | 0.105 | -0.051
6 | HAUS3 (UniProt Q68CZ6) | 0.022 | 0.01 | -0.033 | 0.016 | -0.028 | 0.004 | -0.06 | -0.045 | 0.019 | 0.025 | -0.025 | -0.021 | 0.009 | -0.019 | 0.001 | 0.022 | 0.026 | 0.014 | 0.025 | 0.025
7 | IMPDH1 isoform 6 (UniProt P20839) | 0.018 | 0.036 | -0.031 | 0.009 | -0.001 | -0.001 | 0.017 | 0.028 | 0.032 | 0.003 | -0.007 | 0.009 | 0.034 | -0.007 | 0.01 | -0.039 | 0.033 | 0.014 | -0.005 | -0.004
8 | KBTBD2 (UniProt Q8IY47) | -0.002 | 0.019 | 0.056 | 0 | 0.011 | 0.016 | -0.079 | -0.023 | 0.052 | 0.097 | -0.005 | -0.039 | -0.113 | -0.227 | 0 | 0.001 | -0.036 | 0.116 | 0 | -0.041
9 | HIST2H2BC (UniProt Q6DN03) | -0.036 | 0.144 | 0.001 | 0.006 | 0.061 | 0.007 | -0.012 | 0.043 | 0.04 | -0.028 | 0.003 | -0.052 | -0.013 | 0.003 | -0.055 | 0.066 | 0.029 | -0.001 | 0.032 | 0.031
10 | HAUS4 (UniProt Q9H6D7) | 0.012 | -0.029 | -0.036 | 0.064 | -0.003 | 0.015 | -0.015 | -0.025 | -0.007 | -0.016 | 0.04 | -0.033 | 0.003 | 0.01 | -0.004 | 0.006 | -0.016 | -0.008 | 0.057 | -0.01
11 | ISOC2 (UniProt Q96AB3) | -0.018 | 0.003 | 0.001 | -0.035 | -0.006 | -0.072 | 0.003 | -0.007 | -0.001 | 0.053 | 0.017 | -0.021 | 0.056 | 0.024 | 0.014 | -0.004 | -0.131 | 0.054 | 0.041 | 0.035
12 | INTS10 (UniProt Q9NVR2) | 0.008 | 0.056 | -0.001 | 0.061 | -0.044 | 0.026 | -0.061 | -0.006 | 0.044 | -0.004 | 0.079 | 0.021 | 0.01 | -0.02 | -0.023 | 0.036 | 0 | 0.002 | -0.014 | 0.036
13 | HMGB2 (UniProt P26583) | -0.007 | 0.039 | 0.007 | 0.008 | -0.017 | 0.046 | 0.013 | 0.014 | -0.008 | -0.026 | -0.038 | 0.012 | -0.034 | 0.026 | 0.014 | -0.013 | -0.001 | -0.035 | 0.015 | -0.004
14 | GUSB (UniProt P08236) | -0.053 | -0.043 | 0.135 | -0.072 | -0.041 | -0.058 | -0.072 | -0.003 | 0.055 | 0.066 | 0.06 | -0.099 | 0.056 | -0.097 | 0.099 | -0.075 | 0.069 | 0.044 | -0.029 | -0.088
15 | HNRNPLL (UniProt Q8WVV9) | 0.007 | 0 | 0.011 | 0.009 | -0.017 | -0.019 | -0.035 | 0.006 | -0.009 | -0.026 | -0.024 | 0.016 | 0.005 | 0.005 | -0.004 | -0.019 | -0.012 | 0.026 | 0.024 | 0.021
16 | HAUS2 (UniProt Q9NVX0) | 0 | 0.045 | -0.12 | 0.116 | -0.02 | 0.03 | 0.031 | -0.015 | 0.026 | 0.003 | 0.145 | 0.1 | 0.054 | 0.058 | 0.003 | 0.026 | -0.079 | -0.017 | 0.023 | -0.021
